Measurements from PubChem BioAssay AID1508600 (Functional Genomics Laboratory (NCATS/FGL), 2020).
In all, about 53,000 sequences went through this assay and about 3,700 (7%) were called active. The full list was thinned out, with actives kept by preference. A number with no mark means an inactive call.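 Rule for the calls: active = gene knockdowns whose robust z-score for IL-1 alpha signal is at least 2 or at most -2, so actives lie on both sides; inactive = the rest.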

Test: Components of the Cytosolic LPS Sensing Pathway: Gene Identification via Genome-wide siRNA Screen;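 note: robust z of the log signal after scaling to non-targeting control siRNA wells of the plate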
Conditions: RAW264.7 macrophages, IL-1a HTRF, actives lie on both sides, screened at 100 nM (by protocol), cells primed 5 h with Pam3CSK4 first
In short: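 Mouse macrophage line RAW264.7 is transfected with siRNA (100 nM final), grown 48h, primed with TLR ligand Pam3CSK4 5 h and given intracellular LipidA 24 h. IL-1a in supernatant is read by HTRF and viability by luminescence.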

| Sequence | z-score |
| --- | --- |
| GGUCGCUGGAGACCUUAGUTT against Hjurp | -1.88 |
| GGGUUUUUUUUUUCCUUCCTT against Hsd17b1 | -0.0306 |
| GCAUUGGCAGACCCGAGUUTT against Pir | 0.238 |
| CCAAGUCUUUGCCUACGUGTT against Dsn1 | 2.39 (active) |
| GGUGUUUUAUACACUCUGUTT against Mgme1 | -1.85 |
| GGACCUGGUCACCAUCUUGTT against Tram2 | -0.3 |
| GGAGAACUUCAACAAUGUCTT against Tesc | 0.46 |
| GCCCAUUCUAAACAAAUAATT against Ptcd1 | -0.825 |
| GGAGGCUGUUGUGGAUCUUTT against Acin1 | 1.03 |
| CCGUUGAUAUCCACAUGAATT against Plod3 | 1.97 |
| GGUGGAAGCAAGAGAAAAUTT against Tnp1 | 2.03 (active) |
| GGUCACCAUCAUCAUCAAUTT against Carmil1 | 0.484 |
| GGGUGAGUGUCGGAACUUUTT against Sema6b | -0.157 |
| GGCAAAUAUUUCCAAGUACTT against Cpq | -1.57 |
| GGUACACUAUGAGGUCUGCTT against Traf2 | 2.07 (active) |
| GGAAGAGCUUUCUGGAAAUTT against Ndrg2 | 0.226 |
| GGGAUACUCCAGACAAGGUTT against Usp17ld | 0.142 |
| GCAUUAUAAAAAGGUUCCGTT against Atp2b1 | 1.81 |
| CGGAUACAGGUUCGGGUAATT against Nemp1 | 1.06 |
| GGACUACUUUAAGGAUUGGTT against Tfip11 | -2.97 (active) |
| AAACUAGGGUCGAUUUCACTT against Hmgn3 | 0.704 |
| GCUCAGUAAUCUGAGGCCATT against Lox | -2.03 (active) |
| GGAGAAAAGGAAGUUGAGGTT against Bnip3l | -1.76 |

| Sequence | z-score |
| --- | --- |
| GGUCUGCUUUGUCUUGGUGTT against Olfr829 | 0.126 |
| GCUUCAAGUCAACUUAGUCTT against Hal | 1.24 |
| GCUGUACUAUCUUUUUCAUTT against Olfr165 | -0.0549 |
| GGAACACACCAUCAUCCAGTT against H2-Ea | 1.29 |
| GGCAGAAAGAUUAUGAGUUTT against Gpr171 | 2.35 (active) |
| GGAAUGUAUCCAGGACUUCTT against Brd4 | -2.46 (active) |
| GGCUCACGAGGAACUAAAUTT against Ift52 | 0.115 |
| CGCCUUAAACGAAGCUGCUTT against 1700034E13Rik | -1.28 |
| CCAGAUAAGCCUCAUCAAUTT against Scn5a | -0.163 |
| GGUGUGUUUUCAUGUUUUUTT against Rel | 0.388 |
| GCUGAUUUCAUUGCAUCCGTT against Olfr483 | 2.12 (active) |
| GGUCAAUUCUUUGUGAUGATT against Usf1 | -0.609 |
| GGCAUGAAGUUUGAAGCCATT against Cnnm2 | -2.47 (active) |
| CCAAUUAUUAUCCAAGGGCTT against Slc16a6 | -0.0144 |
| GCCUCGAUUGGCCACAUUUTT against Atp5l | 4.61 (active) |
| CCAUAUCCCUGUGGAAAAGTT against Manf | -0.322 |
| CCCAGCUCAGGUUUCUAUGTT against Dact2 | 0.0333 |
| CCCGAACCUGUUGUCUGAATT against Ttc8 | -0.422 |
| CCAGCUGUGUAACACUACCTT against Gfi1 | 1.08 |
| GGAAACAAGAAGAACGAUGTT against Camk2a | 1.47 |
| CCACCUUCCUAUGUUUGUATT against Ebf2 | 3.73 (active) |
| GGACUUUUCAUUUGAAGCATT against Gar1 | 1.03 |
| GAGUUGUACUCUUCACUAUTT against Olfr497 | -2.6 (active) |

| Sequence | z-score |
| --- | --- |
| GCUUUGCAAUUCACAGGGATT against Scgb1b27 | -1.76 |
| GGCUCAUGUAAGAUAAUUATT against Kcns3 | -1.03 |
| CCAAAGGUUACCAGGAAGCTT against Pcsk4 | 0.124 |
| GCCAUGCACUAACUUGAAUTT against Adamts4 | -0.0391 |
| GGAUCACAGUCUCUUCGGUTT against Fgf20 | 0.473 |
| GGCCUGUUUUGAAGUAGAATT against B630019K06Rik | 0.352 |
| CGGCGUAUGAGGAUUGGUUTT against Atp8b1 | -0.739 |
| GGAUGCAGAGAAGAAUCUGTT against Psmd6 | -2.65 (active) |
| GAUGCUAGUGAACCUCAUGTT against Olfr1020 | -0.765 |
| GGCCAUAAAAUGGUAGUAUTT against Trim36 | 0.0952 |
| ACUAGACUGAACUACCUGATT against Aim2 | 0.137 |
| GGAGAAUCAUGUGAGCCUGTT against Tph1 | -0.0851 |
| GAUCUUAGCUGUGUGUGUGTT against Pf4 | -2.57 (active) |
| GCAUUAAAGGAGUCCGAAUTT against Cpn1 | -0.328 |
| GGCUUACCUGAACUUUCUGTT against Degs2 | -0.381 |
| GGAGCAGGACGAGAAUCAATT against Cdkn1c | 3.62 (active) |
| GCACCCAAACUUAAAAUAGTT against Spink10 | -0.69 |
| CGGAUUCACAAGAACACCUTT against Pramel12 | -0.157 |
| GAUGAUUGACGACAUGGAATT against Rgs9bp | 0.656 |
| GCUACUAAACAAGCCGGCATT against Msl1 | 0.341 |
| GGUCUUCCAAGAAAAAGGCTT against a | 1.07 |
| GGCAGAACUCAAAUUCUUGTT against AW209491 | -0.35 |
| GGAGAAGAAAACAUCAAGUTT against Hrh3 | 2.52 (active) |
